Reference: PubChem BioAssay (EPA / NIEHS)
Where “and” joins values, the source holds several entries; their conditions need not be identical. Identical values can stand only once. Records with an inconclusive call do not appear. More than one record can exist for a structure, and the calls need not agree. Calls of active or inactive are those of the source. Rule for the calls, unless noted: active = hit-call score of the fitted dose curve at least 0.9, where 1 is the maximum; inconclusive = response in the unintended direction; inactive = score below 0.9.

Key:
[1] = ATG_XTT_Cytotoxicity: Cytotoxicity Assessment in the Attagene TRANS-FACTORIAL HepG2 Assay (AID 2283584);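 for AC50: cells exposed to compound for 24 h before reading; active means loss of viability signal versus DMSO baseline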
Summary of the method: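 Cells: human HepG2, transiently transfected with MRTU reporter constructs. Exposure 24 h. Readout: XTT, cell number. Baseline/neg ctrl DMSO; loss-of-signal scored.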

[2] = TOX21_p53_BLA_p2_viability: Viability Assessment in the Tox21 HCT-116 p53 Agonism Beta-lactamase Assay, Phase 2 (AID 2283591);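 note: compound exposure lasted 16 h at 37 °C; actives lower the ATP signal meaning cytotoxicity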
Summary of the method: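 Cytotoxicity readout: CellTiter-Glo ATP luminescence, 30 min at room temperature, after the beta-lactamase read. Cells were HCT116 exposed 16 h at 37C to compounds pin-transferred at 217-fold dilution from DMSO stocks.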

[3] = molecular target: Cellular tumor antigen p53 (Homo sapiens) (UniProt P04637); test: TOX21_p53_BLA_p2_ratio: Tox21 HCT-116 p53 Agonism Beta-lactamase Assay, Ratio, Phase 2 (AID 2283592)
Sequence of Cellular tumor antigen p53 (Homo sapiens) (P04637 whole entry, looked up): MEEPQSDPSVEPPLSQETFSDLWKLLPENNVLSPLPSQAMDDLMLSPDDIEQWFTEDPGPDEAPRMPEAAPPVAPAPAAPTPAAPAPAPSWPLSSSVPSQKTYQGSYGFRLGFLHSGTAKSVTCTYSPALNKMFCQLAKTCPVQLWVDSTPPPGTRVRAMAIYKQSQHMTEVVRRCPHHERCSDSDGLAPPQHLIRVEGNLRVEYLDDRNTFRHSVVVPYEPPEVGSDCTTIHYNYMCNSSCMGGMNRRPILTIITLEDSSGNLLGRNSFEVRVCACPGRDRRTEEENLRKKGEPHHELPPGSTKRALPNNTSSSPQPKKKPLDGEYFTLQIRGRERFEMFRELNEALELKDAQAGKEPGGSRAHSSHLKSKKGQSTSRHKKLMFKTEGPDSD
Summary of the method: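 HCT116 p53-bla; 4000 cells/well; 5 h pre-incubation; cpd in DMSO, 217-fold dilution; 16 h 37C/5% CO2; CCF4-AM 2 h RT; Ex 405, Em 460/530 ratio; DMSO = baseline; positive fitting direction.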

[4] = TOX21_p53_BLA_p3_viability: Viability Assessment in the Tox21 HCT-116 p53 Agonism Beta-lactamase Assay, Phase 3 (AID 2283593);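 note: cells exposed to compound for 16 h before reading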
Summary of the method: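 Cellular ATP was quantified by CellTiter-Glo luminescence, read after 30 min at room temperature. Beforehand, HCT116 cells (4000/well) received compound 5 h post-seeding, 217-fold diluted from DMSO, then incubated 16 h at 37C.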

[5] = molecular target: Cellular tumor antigen p53 (Homo sapiens) (UniProt P04637); test: TOX21_p53_BLA_p3_ratio: Tox21 HCT-116 p53 Agonism Beta-lactamase Assay, Ratio, Phase 3 (AID 2283596)
Summary of the method: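 HCT116 p53-bla cells (4000/well) given compound in DMSO (217-fold dilution) after 5 h, incubated 16 h at 37C. CCF4-AM substrate 2 h at room temperature; 460/530 nm emission ratio, gain fitted against DMSO.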

[6] = TOX21_p53_BLA_p4_viability: Viability Assessment in the Tox21 HCT-116 p53 Agonism Beta-lactamase Assay, Phase 4 (AID 2283597);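 note: hits lower the luminescence signal meaning cytotoxicity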
Summary of the method: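 Cells plated, 5 h pre-incubation; DMSO compounds pinned (217-fold dilution); 16 h, 37C/5% CO2; CCF4-AM 2 h RT; CellTiter-Glo 30 min RT; luminescence read.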

[7] = molecular target: Cellular tumor antigen p53 (Homo sapiens) (UniProt P04637); test: TOX21_p53_BLA_p5_ratio: Tox21 HCT-116 p53 Agonism Beta-lactamase Assay, Ratio, Phase 5 (AID 2283599)
Summary of the method: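 Beta-lactamase reporter ratio (blue 460 nm over green 530 nm, 405 nm excitation) after 2 h CCF4-AM loading, in HCT-116 cells exposed 16 h at 37 C to compounds pinned at 217-fold dilution. Increases relative to DMSO baseline scored.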

[8] = TOX21_p53_BLA_p5_viability: Viability Assessment in the Tox21 HCT-116 p53 Agonism Beta-lactamase Assay, Phase 5 (AID 2283600)
Summary of the method: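 4000 cells/well; 5 h pre-incubation; DMSO compounds pin-transferred, 217-fold dilution; 16 h, 37C/5% CO2; CCF4-AM 2 h RT; CellTiter-Glo 30 min RT; luminescence.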

[9] = molecular target: Cellular tumor antigen p53 (Homo sapiens) (UniProt P04637); test: TOX21_p53_BLA_p4_ratio: Tox21 HCT-116 p53 Agonism Beta-lactamase Assay, Ratio, Phase 4 (AID 2283601)
Summary of the method: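 Signal is the blue/green (460nm/530nm) ratio of cleaved versus uncleaved CCF4-AM substrate, read after 2 h substrate loading. Cells were HCT116 carrying the p53-responsive beta-lactamase reporter, dosed 16 h at 37C, 5% CO2; CellTiter-Glo measured in parallel.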

[10] = system: Thyroperoxidase (TPO), gene 54314; test: CCTE_Simmons_AUR_rTPO: CCTE's Amplex UltraRed Assay for Thyroperoxidase (TPO) Inhibition, Simmons Lab (AID 2283662);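 for AC50: potency for loss of signal meaning inhibition of peroxidase activity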
Summary of the method: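 Rat thyroid microsomes (5 ug protein) were incubated with test compound (8 concentrations, 5 nM–87.5 uM final, 0.5% DMSO), 25 uM Amplex UltraRed and 300 uM H2O2 in 200 mM phosphate buffer for 30 min at 37C in the dark; fluorescence read at 544/590 nm.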

[11] = CCTE_Simmons_CellTiterGLO_HEK293T: Viability Assessment in CCTE's Assays for Thyroperoxidase (TPO) Inhibition, Simmons Lab (AID 2283665);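 for AC50: cells exposed to compound for 24 h before readout; actives reduce ATP signal below DMSO vehicle meaning cytotoxicity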
Summary of the method: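 Cytotoxicity counter-screen: human HEK293T cells in low-serum (1% FBS) medium receive test chemical, 5 nM to 87.5 uM final, for 24 h; ATP is quantified by luciferase luminescence.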

[12] = molecular target: Luciferin 4-monooxygenase (Photinus pyralis) (UniProt P08659); test: CCTE_Simmons_QuantiLum_inhib_2: CCTE's Firefly Luciferase Inhibition Assay, Simmons Lab (AID 2283767);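 for AC50: potency for inhibitors that lower luciferase luminescence relative to DMSO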
Sequence of Luciferin 4-monooxygenase (Photinus pyralis) (P08659 whole entry, looked up): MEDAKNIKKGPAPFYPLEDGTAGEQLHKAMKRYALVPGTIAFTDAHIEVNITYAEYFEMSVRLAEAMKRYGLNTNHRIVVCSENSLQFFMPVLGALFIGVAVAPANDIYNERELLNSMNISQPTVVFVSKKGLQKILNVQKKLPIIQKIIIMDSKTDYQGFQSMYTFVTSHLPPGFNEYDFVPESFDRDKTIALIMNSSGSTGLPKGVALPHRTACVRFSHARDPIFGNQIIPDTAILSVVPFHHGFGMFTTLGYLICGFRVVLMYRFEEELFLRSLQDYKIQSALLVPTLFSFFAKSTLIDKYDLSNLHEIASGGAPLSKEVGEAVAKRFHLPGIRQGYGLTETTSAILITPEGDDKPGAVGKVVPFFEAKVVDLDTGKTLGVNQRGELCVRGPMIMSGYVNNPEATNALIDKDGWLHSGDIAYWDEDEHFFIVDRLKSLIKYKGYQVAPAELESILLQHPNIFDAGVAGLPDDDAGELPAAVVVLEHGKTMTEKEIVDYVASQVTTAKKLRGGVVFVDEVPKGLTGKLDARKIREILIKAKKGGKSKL
Summary of the method: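 Counter-screen for nonspecific enzyme inhibition: purified firefly luciferase incubated 30 min at 37C with chemicals up to 87.5 uM final, then luminescence measured after luciferin/dATP injection; activity fitted against DMSO baseline.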

[13] = CEETOX_H295R_MTT_cell_viability: Viability Assessment in the CeeTox HT-H295R MTT Assay (AID 2283718; active = hit-call score of the fitted dose curve at least 0.9, where 1 is the maximum; inactive = score below 0.9;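 for AC50: curve fitted both ways so AC50 may mark viability loss or gain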)
Summary of the method: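 MTT reduction (0.5 mg/ml, 4 h at 37 C; absorbance at 570 and 650 nm) gave viability as background-corrected percent change versus controls. H295R cells had 48 h forskolin (10 uM) prestimulation, then 48 h chemical exposure at 0.1% DMSO.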

[14] = STM_H9_OrnCyssISnorm_ratio: Stemina devTOX quickPredict H9 human embryonic stem cell (hESC)-based Assay for Ornithine (ORN):Cystine (CYSS) Ratio (AID 2283714)
Summary of the method: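 Steps: H9 hESCs in pluripotent state dosed 72h, medium plus compound renewed every 24h; conditioned medium from the final 24h deproteinized in 40% acetonitrile; ORN and CYSS quantified by UPLC-HRMS with C13 spike-ins; ratio relative to vehicle.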

Measured: AC50

Oc1ccc(C2(c3ccc(O)c(C4CCCCC4)c3)CCCCC2)cc1C1CCCCC1
active: [1] 33.8 µM

Cc1ccc(O)c(-n2nc3ccccc3n2)c1
active: [11] 21 µM | [12] 1.54 µM
not listed: [13] | [14]
inactive: all other assays above

CC(C)(C)C(=O)C1C(=O)c2ccccc2C1=O
active: [4] 62 µM | [5] 42.7 µM and 35.6 µM | [7] 67.3 µM
inactive: [1] | [2] | [3] | [4] | [6] | [7] | [8] | [9]

CCOCN(C(=O)CS(=O)(=O)O)c1c(C)cccc1CC
inactive: [1]

CCc1cc(Cc2cc(CC)c(N)c(CC)c2)cc(CC)c1N
active: [6] 68 µM
not listed: [10] | [11] | [12] | [13] | [14]
inactive: all other assays above

CN(C)C(C)(C)CO
inactive: [1]

CC(=O)c1ccccc1N
inactive: [1]

c1ccc(C[P+](c2ccccc2)(c2ccccc2)c2ccccc2)cc1
inactive: [1]

CC(C)OC=O
not listed: [13] | [14]
inactive: all other assays above

CC(C)(C)c1cc(CCC(=O)NCCCCCCNC(=O)CCc2cc(C(C)(C)C)c(O)c(C(C)(C)C)c2)cc(C(C)(C)C)c1O
inactive: [1] | [13]

CC(C)CCCC(C)CCO (stereo not given)
inactive: [1] | [2] | [3] | [4] | [7] | [8] | [9]

CC(C)(C)c1cc(Cc2cc(C(C)(C)C)c(O)c(C(C)(C)C)c2)cc(C(C)(C)C)c1O
inactive: [1] | [12]
active: [10] 12.1 µM

CCOC(=O)CCC(C)=O
inactive: [2] | [3] | [5] | [7] | [8] | [9]

O=c1cccc[nH]1
inactive: [1] | [10] | [11] | [12]

Cc1ccc(O)cn1
inactive: [1] | [10] | [11] | [12]

C=CCOC(=O)CC(C)C
inactive: [1] | [2] | [3] | [4] | [6] | [7] | [8] | [9]

O=C1c2c(O)ccc(Nc3ccc(CCO)cc3)c2C(=O)c2c([N+](=O)[O-])ccc(O)c21
inactive: [1] | [2] | [3] | [6] | [7] | [9]

O=S(=O)(O)c1ccc(Cl)cc1
inactive: [1] | [2] | [6] | [8] | [9]

CCC(C)CO (stereo not given)
inactive: [1] | [3] | [4] | [5] | [7] | [8] | [9]

F[Si-2](F)(F)(F)(F)F
inactive: [1] | [3] | [4] | [5] | [6] | [7] | [8] | [9]

CCC/C=C/CO
inactive: [1] | [2] | [3] | [5] | [7] | [8] | [9]

CC(O)C#CC(C)O (stereo not given)
inactive: [2] | [3] | [4] | [5] | [6] | [7] | [8] | [9]

CCCCOC(=O)[C@H](C)O
inactive: [3] | [5] | [7] | [8] | [9]

CCCCOC(=O)C(C)O (stereo not given)
inactive: [1] | [3] | [4] | [5] | [6] | [7]

CCCCCCCCn1sc(Cl)c(Cl)c1=O
active: [1] 31.5 µM | [2] 85.9 µM | [4] 40.7 µM | [5] 21.7 µM | [6] 80.4 µM
inactive: [7] | [8] | [9]

OCC1CCCO1 (stereo not given)
inactive: [2] | [3] | [4] | [6] | [7] | [8] | [9]

Cc1ccc2c(c1)OCC(=O)CO2
inactive: [1] | [2] | [3] | [5] | [6] | [9]

COC(=O)c1ccc(C=O)cc1
inactive: [1] | [3] | [5] | [7] | [8] | [9]

CCN=C1C=CC(=C(c2ccc(N(CC)CC)cc2)c2ccc(N(CC)CC)cc2)c2ccccc21
active: [2] 60.4 µM | [3] 0.559 µM | [4] 66.1 µM | [5] 2.8 µM | [6] 45.9 µM | [7] 57.2 µM | [8] 69.4 µM | [9] 50 µM | [10] 33.4 µM | [11] 1.72 µM | [14] 0.151 µM | [12] 7.95 µM

CC(C)Nc1ccc(NC(C)C)c2c1C(=O)c1ccccc1C2=O
inactive: [3] | [5] | [7] | [8] | [9]

CSc1ccc(Cl)cc1
inactive: [2] | [3] | [4] | [5] | [6] | [7] | [8] | [9]

CC(C)CC=C(C=O)c1ccccc1
inactive: [2] | [4] | [5] | [6] | [9]

CC(C)OC(=O)COc1ccc(Cl)cc1Cl
inactive: [1] | [3] | [4] | [5] | [6] | [7] | [8] | [9]

Cc1cc(=O)[nH]c(C(C)C)n1
inactive: [2] | [3] | [4] | [5] | [6] | [7] | [8] | [9]

CC(=O)CCC(C)C
inactive: [2] | [3] | [4] | [5] | [6] | [7] | [8] | [9]

CCOC(=O)C1CC(=O)C(=C(O)C2CC2)C(=O)C1 (stereo not given)
inactive: [3] | [5] | [6] | [8] | [9]

CCC(=O)OC(C)c1ccccc1 (stereo not given)
inactive: [1] | [2] | [3] | [5] | [7] | [8] | [9]

Nc1c(Br)cc([N+](=O)[O-])cc1Br
inactive: [1]
active: [13] 29.7 µM

CCCCCCCCCCCCCC[P+](CCCC)(CCCC)CCCC
active: [1] 8.53 µM | [10] 47.9 µM | [11] 4.44 µM | [12] 83 µM

CCOC(OCC)OCC
inactive: [1] | [4] | [7] | [8]

CCCCCCCCCCCCCCCCC
inactive: [4] | [5] | [7] | [9]

CN(N=O)C(=O)N[C@@H]1[C@@H](O)[C@H](O)[C@@H](CO)O[C@@H]1O
inactive: [2] | [3] | [4] | [5] | [6] | [7] | [8] | [9]
